Measured values taken from PubChem BioAssay (Tox21).
“And” between values parts separate entries of the source, which are not always exact repeats. Equal entries are not always repeated. Records with an inconclusive call do not appear. More than one record can exist for a structure, and the calls need not agree. The source made the active and inactive calls. Calls come from the whole dose curve; as a rule, active = well fitted cell-killing curve with a large enough effect in the repeat runs; inconclusive = weak or mixed curves; inactive = flat fitted curve, though single readings scatter.

Assay: qHTS RealTime-Glo MT Cell Viability Assay in HepG2 cells - 16 hour (AID 1224885); note: nearly all actives have a fitted effect of over 50% in size
Details: RealTime-Glo luminescence; series mostly up to 76.8 µM; activity change, negative = cytotoxic: at the top concentration
Text: U.S. Tox21 Program National Center for Advancing Translational Sciences [NCATS] NIH Chemical Genomics Center [NCGC] U.S. Environmental Protection Agency [EPA] National Institutes of Environmental Health Sciences [NIEHS] National Toxicology Program [NTP] U.S. Food and Drug Administration [FDA] Tox21 Assay Overview: Measure of cell viability is critical in the cell-base assay. Analysis of cell viability is necessary for the characterization of cell responses to cytotoxic drugs and environmental stress. A RealTime-Glo MT Cell Viability Assay to monitor cell viability in real time of continues cell culture during 40 hours of compound treatment was used to screen Tox21 10K library compounds in HepG2 cells. The RealTime-Glo MT Cell Viability Assay is a nonlytic, homogeneous, bioluminescent method to measure cell viability in real time using a simple, plate-based method. The assay involves adding NanoLuc luciferase and a cell-permeant prosubstrate to cells in culture. Viable cells reduce the proprietary prosubstrate to generate a substrate for NanoLuc luciferase. This substrate diffuses from cells into the surrounding culture medium, where it is rapidly used by the NanoLuc Enzyme to produce a luminescent signal. The signal correlates with the number of viable cells, making the assay well suited for cytotoxicity studies.
Tox21 Assay Protocol Summary: The mixture of HepG2 cell suspension and reagents were dispensed at 600cells/6 ul/well in 1536-well tissue culture treated black solid bottom plates using a Multidrop dispenser. After the assay plates were incubated at a 37 C/5% CO2 incubator for 5 hours, 23 nL of compounds dissolved in DMSO, positive and negative controls was transferred to the assay plate by a pintool work station. The plates were incubated at 37 C for 40 hours. The luminescence intensity were measured at 0h, 8h, 16h, 24h, 32h and 40h time points using ViewLux plate reader during compound treatment.
% is set by controls: 0 for no effect and ±100 for the full control effect; potency is the fitted concentration of half-maximal effect.

| SMILES | activity change, negative = cytotoxic | Potency |
| --- | --- | --- |
| ClC1=C(Cl)[C@]2(Cl)[C@@H]3[C@@H](Cl)[C@@H](Cl)C[C@@H]3[C@@]1(Cl)C2(Cl)Cl | 3.48% (inactive) |  |
| CC1(C)CN=C(NN=C(/C=C/c2ccc(C(F)(F)F)cc2)/C=C/c2ccc(C(F)(F)F)cc2)NC1 |  | 19.5 µM (active) |
| Oc1ccc(I)cc1 | 0.432% (inactive) |  |
| CN(CCCC(=O)c1cccnc1)N=O | -3.6% (inactive) |  |
| CC(C)CBr | -2.91% (inactive) |  |
| c1cc[c]([Sb]([c]2ccccc2)[c]2ccccc2)cc1 | 0.886% (inactive) |  |
| N#C/C=C/C#N | -2.71% (inactive) |  |
| O=[N+]([O-])c1cc(C(F)(F)F)c(Cl)c([N+](=O)[O-])c1Cl |  | 38.9 µM (active) |
| CC(C)N1C(=O)N(c2ccccc2)CSC1=NC(C)(C)C | -16.5% (inactive) |  |
| CCCCCCCCCCBr | -0.169% (inactive) |  |
| CC(=O)/C=C/c1ccc2c(c1)OCO2 | -6.54% (inactive) |  |
| COc1ccc([N+](=O)[O-])cc1O | -0.491% [at 35.3 µM] (inactive) |  |
| CCCCCCCCCBr | -9.05% (inactive) |  |
| CC(=[OH+])/C=C(/C)[O-].CC(=[OH+])/C=C(\C)[O-].CC(=[OH+])/C=C(\C)[O-].[Fe] | 0.351% (inactive) |  |
| C[C@]12CC[C@@H]3c4ccc(OC(=O)N(CCCl)CCCl)cc4CC[C@H]3[C@@H]1CC[C@@H]2O | -14.6% [at 35.3 µM] (inactive) |  |
| C=CC(=O)OCC(COC(=O)C=C)(COC(=O)C=C)COC(=O)C=C |  | 4.9 µM (active) |
| CC(C)OC(=S)S | -0.862% (inactive) |  |
| O=[N+]([O-])c1c2ccccc2cc2ccccc12 | -16.2% (inactive) |  |
| CCOP(=S)(OCC)SCCS(=O)(=O)CC | -11.3% (inactive) |  |
| CC(=O)[O-].CC(=O)[O-].[Hg+2] |  | 2.45 µM (active) |

| SMILES | activity change, negative = cytotoxic | Potency |
| --- | --- | --- |
| OC(Cc1ccccc1Cl)(Cn1cncn1)C1(Cl)CC1 (stereo not given) | -21.5% (inactive) |  |
| C=CC(=O)N(C)C | -9% (inactive) |  |
| CC(Cl)CN(C)C (stereo not given) | -3% (inactive) |  |
| CN(C)C(=S)S |  | inactive and 15.5 µM (active) |
| COC(=O)N(C(=O)N1COC2(C(=O)OC)Cc3cc(Cl)ccc3C2=N1)c1ccc(OC(F)(F)F)cc1 (stereo not given) | -11.3% [at 35.3 µM] (inactive) |  |
| Clc1ccc(C(c2ccccc2Cl)C(Cl)(Cl)Cl)cc1 (stereo not given) |  | inactive |
| ClC1=C(Cl)[C@]2(Cl)[C@@H]3[C@@H]4C[C@@H]([C@H]5O[C@@H]45)[C@@H]3[C@@]1(Cl)C2(Cl)Cl |  | 43.6 µM (active) |
| CCOc1cc(C(C)(C)C)ccc1C1COC(c2c(F)cccc2F)=N1 (stereo not given) | -16.3% [at 35.3 µM] (inactive) |  |
| CN(CCCC(O)c1cccnc1)N=O (stereo not given) | -5.24% (inactive) |  |
| CCCCCCCCCCCCCCCCCCn1cc[n+](C)c1 |  | 43.4 µM (active) |
| [Cd+2].[Cl-].[Cl-] | -13.8% (inactive) |  |
| CC(C)CC(C)N (stereo not given) | -1.07% (inactive) |  |
| CCOP(=S)(OCC)OC(Cl)C(Cl)(Cl)Cl (stereo not given) | -2.96% (inactive) |  |
| Cl/C=C\CCl | -0.922% (inactive) |  |
| COc1cc(N)c(Cl)cc1C(=O)NC1CN2CCC1CC2 (stereo not given) | 0.0952% [at 35.3 µM] (inactive) |  |
| Clc1ccc(C(Cl)(Cl)Cl)c(Cl)c1 | -9.93% (inactive) |  |
| Nc1ccc(Cc2ccc(N)c(Cl)c2)cc1Cl | -29.1% (inactive) |  |
| N#Cc1ccc(O)cc1 | 1.35% (inactive) |  |
| CN(C)[C@@H]1C(=O)C(C(N)=O)=C(O)[C@@]2(O)C(=O)C3=C(O)c4c(O)ccc(Cl)c4[C@@](C)(O)[C@H]3C[C@@H]12 | -4.02% (inactive) |  |
| N#Cc1ccccc1Cl | -2.08% (inactive) |  |
